The values that follow come from PubChem BioAssay.

A short description of the experiment: yeast 75Q aggregation reduction – 75Q-TubU reporter (AID 1593). The following applies: Yeast 75Q polyglutamine aggregation reporter.
The compound `CN1CCN(CCCN2c3ccccc3Sc3ccc(Cl)cc32)CC1` displayed a score of 1.36. The compound `CC(C(=O)O)c1ccc(C(=O)c2cccs2)cc1` (stereo unspecified) had a score of 0.92. Turning to `Nc1c(Br)cc(Br)cc1CNC1CCC(O)CC1` (stereo unspecified), the score is 1.12. In the case of `COc1cnc(NS(=O)(=O)c2ccc(N)cc2)nc1` it was 1.34; in that of `CC(C)(Oc1ccc(CCNC(=O)c2ccc(Cl)cc2)cc1)C(=O)O`, 1.19; in that of `CO[C@]12C[C@@H](COC(=O)c3cncc(Br)c3)CN(C)[C@@H]1Cc1cn(C)c3cccc2c13`, 0.99.

`CN1Cc2c(N)cccc2C(c2ccccc2)C1` (stereo unspecified): the score was determined as 1.13. In turn, `CC(Cc1cccc(C(F)(F)F)c1)NCCOC(=O)c1ccccc1` (stereo unspecified) returned a score of 1.42. With `CCN(CC)CCNC(=O)c1cc(Br)c(N)cc1OC`, the score amounted to 1.41. Consider `COc1ccc(CN(CCN(C)C)c2ccccn2)cc1`, for which the score stood at 1.86.

`CCN(CC)C(=O)N1CCN(C)CC1`: the score came to 1.32.

In the case of `Cc1ncc([N+](=O)[O-])n1CCO`, the score is 1.16. In the case of `CCCCOc1ccc(OCCCN2CCOCC2)cc1` it was 1.09; in that of `O=C(O)CCC(=O)Nc1ccc(S(=O)(=O)Nc2nccs2)cc1`, 1.2; in that of `Cc1ccccc1N1C(=O)c2cc(S(N)(=O)=O)c(Cl)cc2NC1C` (stereo unspecified), 1.21. For `Cc1ccc(C(=O)c2ccc(CC(=O)O)n2C)cc1`, the score turned out to be 1.04. As for `Cc1ccccc1OCC(O)CO` (stereo unspecified), the score is 1.31. Take `O=C(Cn1ccnc1[N+](=O)[O-])NCCO`: the score is 1.21. In the case of `CC1(C)OC(=O)NC1=O` it was 1.47; in that of `COc1ccc(NS(=O)(=O)c2ccc(N)cc2)nn1`, 1.56; in that of `C=CCc1ccccc1OCC(O)CNC(C)C` (stereo unspecified), 1.39.

With `Cc1cc(C(C)(C)C)c(O)c(C)c1CC1=NCCN1`, the score is 1.29. In the case of `CCn1cc(C(=O)O)c(=O)c2cnc(N3CCCC3)nc21`, the score stood at 0.98. Regarding `CCOC(=O)[C@H](CCc1ccccc1)N[C@@H](C)C(=O)N1CCC[C@H]1C(=O)O`, the score came to 1.21. The value for `Cc1c(NC(=O)c2cccnc2)c(=O)n(-c2ccccc2)n1C` was 1.39.

`NS(=O)(=O)c1cc(C(=O)O)c(NCc2ccco2)cc1Cl` gave a score of 1.37.

Compound `CCCC(C(=O)OCCN(CC)CC)(c1ccccc1)c1ccccc1` displayed a score of 1.32. `O=C(O)c1ccccc1Nc1cccc(C(F)(F)F)c1` showed a score of -0.37.

`C[C@](N)(Cc1ccc(O)c(O)c1)C(=O)O`: the score turned out to be 1.25. `Cc1cc(N)c2ccccc2[n+]1CCCCCCCCCC[n+]1c(C)cc(N)c2ccccc21`: the score was determined as 0.06. Regarding `NS(=O)(=O)c1cc2c(cc1Cl)NC(C(Cl)Cl)NS2(=O)=O` (stereo unspecified), the score worked out at 1.03. For `Cc1ccnc(NS(=O)(=O)c2ccc(N)cc2)n1`, the score turned out to be 0.98. In turn, `Nc1ccc(S(=O)(=O)NC(=O)c2ccccc2)cc1` yielded a score of 1.2. On to `Cc1c(N(C)CS(=O)(=O)O)c(=O)n(-c2ccccc2)n1C`, for which the score worked out at 1.22.

Turning to `CCCOc1ccccc1-c1nc2n[nH]nc2c(=O)[nH]1`, the score worked out at 0.63. Consider `CC(=O)NO`, for which the score came to 1.13.
